Screens from PubChem.
This is a sample that favours compounds with a hit; in the whole collection about 2.3% have one here.
beta cell repl: inducers of MIN6 beta-cell proliferation, primary screen, ATP luminescence, uHTS; 0.29% of 330,000 active; AID 2380, 2010; proliferation, % at 10 µM; MIN6 cells proliferation, ATPlite luminescence, 48 h; cells starved in 0.2% serum; 100% = growth in 10% serum;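 active = compounds whose signal lies at least 3.5 SD above the mean of all wells on their plate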;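 also: 0% = DMSO-treated cells in low-serum medium and 100% = 10% serum control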
H9c2 TAG inh: inhibitors of triacylglycerol accumulation, primary screen, cell-based, uHTS, fluorescence, H9c2; inhibition, % at 12.5 µM; 0.66% of 230,000 active; H9c2 cells, Nile Red lipid (TAG) fluorescence; cells loaded with 200 µM oleic acid;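 active = pattern-corrected inhibition of lipid staining of at least 50% with the nuclear-stain viability signal not falling by more than 50%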;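 also: 0% = DMSO wells and 100% = triacsin C control wells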
FAS TE block: FAS thioesterase domain inhibitors, primary screen, biochemical, fluorescence intensity, uHTS; Fatty acid synthase (Homo sapiens), P49327; recombinant FAS-TE, OMFH fluorogenic substrate, fluorescence endpoint; inhibition, % at 15 µM; 0.67% of 360,000 active;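 active = compounds whose normalised, plate-corrected inhibition of enzyme fluorescence in the single-dose primary screen is 50% or more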;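 also: 0% = DMSO with enzyme and 100% = substrate without enzyme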
H9c2 protect: cardioprotection against H2O2-induced cell death, primary screen, uHTS, H9c2 cells, ATPLite luminescence. protection from H2O2 cell death, % at 20 µM. H9c2 cardiomyocytes, H2O2 injury protection, 2 h. 0.63% of 360,000 active;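 active = compounds giving at least 50% protection of heart cells from peroxide-induced death in the single-dose screen, raw or plate-pattern-corrected value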;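 also: 0% = DMSO wells with peroxide and 100% = DMSO wells without peroxide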
Calpain2 inh: inhibitors of pig calpain II, primary screen, biochemical, fluorogenic peptide substrate, 1536-well; purified calpain II, 30 min; inhibition, % at 16 µM; 0.37% of 220,000 active;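 active = inhibition above about 50%, limit read from the data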
aDG glyco act: activators of alpha-DG glycosylation, primary screen, uHTS, Pro5-aDG cells, AlphaScreen | activation, % at 10 µM | 0.22% of 360,000 active | alpha-DG glycosylation AlphaScreen (IIH6); 0% Pro5, 100% B10-LARGE cell signal | AID 624168, 2012;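 active = activation of at least 8% versus controls, or a plate z-score of at least 8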;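 also: Pro5 are CHO cells carrying HIG-tagged alpha-DG that lacks glycosylation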
FAS-TE inh conf: FAS thioesterase domain inhibitors, confirmation, biochemical, fluorescence intensity, single concentration; shares compounds with FAS TE block; recombinant FAS-TE, OMFH fluorogenic substrate; inhibition, % at 15 µM; 45% of 2,300 active; AID 624325, 2012;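 active = compounds inhibiting the enzyme by at least 50% at 15 µM in any one of the replicates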;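 also: 0% = enzyme with DMSO only and 100% = wells lacking enzyme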
* hit, by the source's call; · = not tested or not shown.

SMILES	beta cell repl	H9c2 TAG inh	FAS TE block	H9c2 protect	Calpain2 inh	aDG glyco act	FAS-TE inh conf
CCOc1ccccc1N(CC(=O)Nc1ccc(OC)c(OC)c1)S(=O)(=O)c1ccccc1	1.2	·	5.9	-2.6	·	0.0	·
O=C(CNC(=O)N1CC(=O)Nc2ccccc21)NCc1ccc(Cl)cc1	3.2	·	-4.6	1.3	·	-0.1	·
O=C(N/N=C/c1coc2ccc(Cl)cc2c1=O)c1ccc(O)cc1	1.0	7.3	65.4*	5.3	·	0.1	36.8*
Cc1ccc(C2(c3ccccc3)NC(=O)N(CC(=O)NC3CCCCC3)C2=O)cc1C (centres undefined)	-6.1	10.6	10.7	-1.7	·	0.4	·
CCOc1ccc(-n2c(SCc3ccc([N+](=O)[O-])cc3)nnc2-c2ccccc2)cc1	0.0	·	63.2*	-8.0	11.8	0.4	55.9*
Cc1cn([C@H]2C[C@H](O)[C@@H](CNC(=O)[C@H](N)Cc3cscn3)O2)c(=O)[nH]c1=O	·	7.2	-7.0	0.7	·	-0.1	·
Cn1c(=O)c([N+](=O)[O-])c(N2CCN(Cc3ccc4c(c3)OCO4)CC2)c2ccccc21	4.4	1.8	86.1*	11.9	-38.6	-0.2	53.8*
O=[N+]([O-])c1c(Nc2ccc(O)cc2)cc(Cl)c2nonc12	-4.9	·	59.5*	-21.2	·	-0.2	44.0*
Cc1nn(Cc2ccc(F)cc2)c2sc(C(=O)Nc3ccc(N4CCOCC4)cc3N3CCOCC3)cc12	-1.6	20.6	51.8*	46.8	-17.9	-0.7	26.4
Cc1ccsc1C(=O)N1CCC1(C)C(=O)NCc1cccnc1 (centres undefined)	·	-6.5	-7.4	7.4	·	-0.3	·
Cc1ccc(C(=O)NNC(=O)c2cc(OCC(F)(F)F)ccc2OCC(F)(F)F)cc1	0.5	·	10.1	1.2	-4.8	0.0	·
NC(=O)c1ccsc1NC(=O)CS(=O)(=O)c1ccccc1	2.0	3.2	-7.0	9.1	·	-0.7	·
CC1CC(C)CN(C(=O)c2ccc(S(=O)(=O)N3CCCCC3)cc2)C1 (centres undefined)	-2.6	21.1	2.9	-4.4	·	0.0	·
N#Cc1c(-c2ccccc2)c(-c2ccccc2)nn(CC(=O)NNC(=O)Nc2ccc(Cl)c(Cl)c2)c1=O	-3.2	8.8	68.9*	-13.3	-204.6	-0.2	48.1*
Cc1ccc(NC(=O)c2ccc(Cl)c(S(=O)(=O)Nc3c(C)n(C)n(-c4ccccc4)c3=O)c2)cc1Cl	-6.8	7.2	76.1*	9.3	·	0.0	18.0
O=C(CSc1nnc(-c2ccccn2)n1Cc1ccco1)c1ccc(-c2ccccc2)cc1	-3.0	·	51.0*	8.2	-7.8	0.0	16.8
O=C(NC(c1ccc(Cl)cc1)c1cnccn1)C1CCN(Cc2cccc(C(F)(F)F)c2)CC1 (centres undefined)	·	2.4	0.1	-0.6	·	2.5	·
COc1cc(-c2noc(CCC(=O)NC3CCCCC3)n2)cc(OC)c1OC	2.8	·	-2.9	3.8	·	0.1	·
CC(C)(C)c1ccc(S(=O)(=O)NC(=O)C2(C)CCN2C(=O)Cc2cccc3ccccc23)cc1 (centres undefined)	·	0.7	-6.1	-1.8	·	-0.2	·
Cc1cc(C)cc(N(CC(=O)N2CCn3c2nc2ccccc23)S(=O)(=O)c2c(C)noc2C)c1	-4.2	0.5	65.3*	2.2	-27.8	0.4	27.6
O=C(NCc1ccco1)C12CN(Cc3ccccc3)CC1C(c1cccc([N+](=O)[O-])c1)=NO2 (centres undefined)	-4.1	15.5	53.9*	4.1	-94.8	0.2	46.6
CC(C)c1ccc(/C=N/Nc2cc(N3CCOCC3)nc(N3CCOCC3)n2)cc1	-2.6	·	89.0*	-5.8	-31.0	0.1	90.3*
O=C(c1ccc([N+](=O)[O-])cc1)N1CCC(Cc2ccccc2)CC1	0.3	10.6	59.0*	16.2	10.0	0.3	54.2*
Cc1cccc(C)c1NC1=C(Cl)C(=O)OC1OC(=O)c1ccccc1 (centres undefined)	-3.1	9.2	64.3*	-0.7	9.8	-0.2	28.5*
Cc1noc(C)c1C(=O)N1CCC2(CC1)Oc1ccc(F)cc1C(=O)C21CC(c2ccc(Cl)cc2)=NO1 (centres undefined)	-8.0	0.3	93.7*	1.8	-48.5	0.2	22.3
SMILES	beta cell repl	H9c2 TAG inh	FAS TE block	H9c2 protect	Calpain2 inh	aDG glyco act	FAS-TE inh conf
Cc1cccc(C=Nc2ccc3c4c(cccc24)CC3)c1O	0.0	·	9.2	5.2	-114.9	0.0	·
CCCOc1ccc(NC(=O)CC2C(=O)N(C)C(=S)N2Cc2cccs2)cc1 (centres undefined)	-5.2	1.3	63.9*	0.6	8.2	0.3	65.4*
Cc1ccc2c(C)nc(/N=C(\N)NC(=O)N3c4ccccc4Sc4ccccc43)nc2c1	·	18.7	63.6*	-2.7	-54.9	0.2	3.9
Cc1ccc(-c2nnc(SCC(=O)N/N=C/c3c(C)nn(-c4ccccc4)c3C)n2-c2ccc(C)cc2)cc1	0.0	-11.7	61.6*	-5.2	-63.1	0.7	16.2
COc1cc2sc(-c3ccc(S(C)(=O)=O)cc3)c(-c3ccc4c(c3)OCO4)c2cc1OC	-3.1	15.8	80.5*	11.8	·	-0.4	27.9
CCOC(=O)C1=C(CNCCOc2ccc(OC)cc2)NC(=O)NC1c1ccc2c(c1)OCO2 (centres undefined)	-1.1	6.1	-0.1	-4.0	14.1	0.1	·
O=C(/C=C/c1cccs1)N1CCC2(CC1)Oc1ccc(Cl)cc1C(=O)C21CC(c2ccc(Cl)cc2)=NO1 (centres undefined)	-5.7	17.8	50.1*	-2.3	·	-0.6	12.0
O=C(Nc1cccc(S(=O)(=O)N2CCCCC2)c1)c1ccc2c(=O)n3c(nc2c1)CCCCC3	-1.9	·	59.7*	-5.9	-27.4	1.7	21.6
O=C(Cc1cccc(NC(=O)C2CCCN(C(=O)C3CCCCC3)C2)c1)Nc1cccc(C(=O)N2CCOCC2)c1 (centres undefined)	·	12.0	-10.1	-4.7	·	-0.1	·
CC[C@@]12C(=O)N(c3cccc(F)c3)C(=O)N1[C@H](c1ccc(Cl)cc1)[C@@H]1C(=O)N(C3CCCCC3)C(=O)[C@@H]12	-7.1	·	66.6*	-4.6	·	0.4	22.1
CCOC(=O)c1cc(-c2ccccc2)sc1NC(=O)C(C)N1C(=O)c2ccccc2C1=O (centres undefined)	-3.3	10.3	56.6*	-3.7	-11.3	-0.2	-1.6
COC(=O)c1c(C)cc(O)cc1O	-2.1	·	-1.2	-1.3	·	0.1	·
